Laboratory results taken from PubChem BioAssay.
Values without a mark were called inactive. The source made the active and inactive calls.

Experiment: CREB reporter modulators without forskolin, primary screen, cell-based, PC12, CRE-LacZ reporter, unstimulated (AID 1145)
Settings: no forskolin, luminescence, 4.5 h, higher = more signal, called active from +8 up or from −8 down

Question: For CC(C)CN1C(=O)[C@@]2(Cc3ccccc31)c1ccccc1C(=O)N(C1CCCCC1)[C@H]2c1ccc(CO)cc1, which z-score is on record?
Answer: Its z-score is -0.152.

Question: For COc1cccc([C@@H]2[C@@H](C)CC[C@H]3C(=O)N4[C@H](c5cccc(OC)c5)[C@@H](C)CC[C@H]4C(=O)N23)c1, which z-score is on record?
Answer: The z-score was 1.38.

Question: For CO[C@H]1COC(=O)[C@H](Cc2ccccc2)NC(=O)CC=C[C@@H](C)[C@H](OC)COC(=O)CC=C[C@@H]1C, which z-score is on record?
Answer: Its z-score is -0.567.

Question: Which z-score does the source give for CO[C@H]1COC(=O)[C@@H](OCc2ccccc2)C=C[C@H](C)[C@@H](OC)COC(=O)[C@H](OCc2ccccc2)C=C[C@@H]1C here?
Answer: The z-score was 1.16.

Question: For O=C1O[C@@H](c2ccccc2)[C@@H](c2ccccc2)N2[C@@H](c3ccc(O)cc3)[C@]3(C(=O)Nc4ccccc43)[C@@H](C(=O)N3CCN(c4ncccn4)CC3)[C@H]12, which z-score is on record?
Answer: The z-score was -0.815.

Question: Which z-score does the source give for O=C1O[C@@H](c2ccccc2)[C@@H](c2ccccc2)N2[C@@H](c3ccc(O)cc3)[C@]3(C(=O)Nc4ccc(C#CC5(O)CCCCCC5)cc43)[C@@H](C(=O)Nc3nc4ccccc4s3)[C@H]12 here?
Answer: Its z-score is 0.204.

Question: Which z-score does the source give for C=CC[C@]1(C(N)=O)N=C(c2ccc(OCCCO)cc2)O[C@H]1c1ccccc1CN=[N+]=[N-] here?
Answer: Its z-score is 1.54.

Question: With COCCOC(=O)N1C(=O)[C@@]2(c3cc(C#CCCO)ccc31)[C@H](C(=O)N1CCCCCCC1)[C@H]1C(=O)O[C@H](c3ccccc3)[C@H](c3ccccc3)N1[C@@H]2c1ccc(O)cc1 as the molecule, how does the z-score read?
Answer: Its z-score is -0.815.

Question: For C=CCOC(=O)[C@@H]1[C@H]2C(=O)O[C@H](c3ccccc3)[C@H](c3ccccc3)N2[C@H](c2ccc(OCCOC(=O)[C@H]3C[C@H]4C(=O)N5CCC[C@H]5C(=O)N4[C@H]3c3ccc(O)cc3)cc2)[C@@]12C(=O)Nc1ccccc12, which z-score is on record?
Answer: The z-score was -0.402.

Question: For CO[C@H]1COC(=O)CC=C[C@@H](C)COC(=O)[C@@H](C)NC(=O)CC=C[C@@H]1C, which z-score is on record?
Answer: The z-score was 0.608.

Question: For C=CCN1C(=O)[C@@]2(O[C@@H](CCn3cc([C@H](O)c4ccccc4)nn3)[C@H]([Si](C)(C)c3ccc(OC)cc3)[C@H]2C)c2cc(N3CCOC3=O)ccc21, which z-score is on record?
Answer: Its z-score is 8.19 (active).

Question: With CCCC/C=C/[C@H]([C@@H](O)Cc1ccccc1)N(CC#Cc1ccccc1)Cc1ccccc1Br as the molecule, how does the z-score read?
Answer: Its z-score is -0.0534.

Question: With CCOC(=O)[C@H]1C/C=C/C[C@H](C(=O)OCC)C(=O)O[C@H]2[C@@H](OC)O[C@H](CO)[C@@H](OC(=O)Nc3ccc(Br)cc3)[C@@H]2OC1=O as the molecule, how does the z-score read?
Answer: The z-score was -0.614.

Question: For COC(=O)c1c(CC[C@@H](CO)NC(=O)N[C@H](Cn2cc(-c3cncn3C)nn2)C(C)C)oc(C(C)=O)c1C(=O)OC, which z-score is on record?
Answer: The z-score was 1.01.

Question: Which z-score does the source give for COc1ccc([Si](C)(C)[C@H]2[C@H](CCO)O[C@@]3(C(=O)N(Cc4ccc(N5CCCCC5=O)cc4)c4ccccc43)[C@@H]2C)cc1 here?
Answer: Its z-score is 1.98.

Question: For O=C1c2ccccc2[C@](Cc2ccccc2I)(C(=O)O)[C@H](c2ccc(CO)cc2)N1C1CCCCC1, which z-score is on record?
Answer: Its z-score is 0.001.

Question: For CCCNC(=O)[C@@]1(Sc2ccc(C)cc2)CC(=O)N(Cc2ccccc2Cl)[C@@H]1c1ccc(CO)cc1, which z-score is on record?
Answer: Its z-score is 0.443.

Question: For O=C(NCC(O)CO)[C@]1(Cc2ccccc2)N=C(c2ccc(OCCCO)cc2)O[C@@H]1c1ccccc1 (some centres not stated), which z-score is on record?
Answer: The z-score was 0.171.

Question: For O=C(CS)NCCCCCNC(=O)[C@H]1C[C@H]2C(=O)N3CCC[C@H]3C(=O)N2[C@H]1c1ccc(O)cc1, which z-score is on record?
Answer: Its z-score is -0.528.

Question: With COc1cccc([C@H]2N[C@H](C(=O)O)CC[C@@H]2C)c1 as the molecule, how does the z-score read?
Answer: Its z-score is -0.167.

Question: With CC(C)[Si]1(C(C)C)O[C@@H](c2ccccc2)c2cc(C3CC3)nc(-c3ccc(Oc4ccccc4)cc3)c21 as the molecule, how does the z-score read?
Answer: Its z-score is 0.0176.

Question: For CC(=O)Nc1ccc([C@H]2[C@H](C)CC[C@H]3C(=O)N4[C@@H](CC[C@@H](C)[C@@H]4c4ccc(NC(C)=O)cc4)C(=O)N32)cc1, which z-score is on record?
Answer: Its z-score is 3.09.

Question: With COc1cc2c(cc1OC)CN(C(=O)[C@@H]1[C@H]3C(=O)O[C@H](c4ccccc4)[C@H](c4ccccc4)N3[C@H](c3ccccc3OCCO)[C@@]13C(=O)Nc1ccccc13)CC2 as the molecule, how does the z-score read?
Answer: The z-score was 0.769.

Question: With [N-]=[N+]=NCc1ccccc1C[C@@]1(C(=O)N2CCOCC2)N=C(c2ccc(OCCCO)cc2)O[C@@H]1c1ccccc1N=[N+]=[N-] as the molecule, how does the z-score read?
Answer: Its z-score is 0.218.

Question: With C=CC[C@]1(C(=O)OC)N=C(c2ccc(OCCCO)cc2)O[C@H]1c1ccccc1CN=[N+]=[N-] as the molecule, how does the z-score read?
Answer: Its z-score is 5.1.

Question: For CO[C@]12C=C(Br)[C@@H](C[C@@H]1c1ccccc1)[C@@]1(CO1)C2=O, which z-score is on record?
Answer: Its z-score is -0.323.

Question: With C[C@]1(C(=O)NCc2ccccc2)c2ccccc2C(=O)N(Cc2cc(C(F)(F)F)cc(C(F)(F)F)c2)[C@H]1c1ccc(CO)cc1 as the molecule, how does the z-score read?
Answer: The z-score was -0.735.
